Where “and” joins values, the source holds several entries; their conditions need not be identical. Equal values may be shown once. The whole screen tested about 5,500 compounds, of which about 2,000 (36%) were called active. Inconclusive results (about 18%) are left out. Cut-off read from the data, not from the text of the source: active = normalized growth mostly below about 0.91 (no sharp cut-off); inconclusive = no clear call, values can overlap the other calls; inactive = mostly above about 0.92. The list shows a part of the results.
Assay: chemical genetic growth profiling, strain panel (AID 1159580);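 note: tested at 20 µM; growth read once vehicle control cultures reached saturation at 30 °C; 1 = growth at the plate median or of vehicle wells; lower values mean less growth of the strain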
Settings: S. cerevisiae deletion strains, growth OD

Measured: normalized growth

CC[C@H]1OC(=O)[C@H](C)[C@@H](O[C@H]2C[C@@](C)(OC)[C@@H](O)[C@H](C)O2)[C@H](C)[C@@H](O[C@@H]2O[C@H](C)C[C@H](N(C)C)[C@H]2O)[C@](C)(O)C[C@@H](C)/C(=N/OCOCCOC)[C@H](C)[C@@H](O)[C@]1(C)O
inactive: locus YAL021C, strain ccr4, active compounds read low 1.03 | locus YAL026C, strain drs2, active compounds read low 1.02 | locus YAL030W, strain snc1, active compounds read low 0.998 | locus YBL061C, strain skt5, active compounds read low 1.01 | locus YBR009C, strain hhf1, active compounds read low 0.998 | locus YBR021W, strain FUR4, active compounds read low 1.02 | locus YBR023C, strain chs3, active compounds read low 1.01 | locus YBR171W, strain sec66, active compounds read low 1.03 | locus YBR229C, strain ROT2, active compounds read low 1.01 | locus YBR231C, strain swc5, active compounds read low 1.01 | locus YBR279W, strain paf1, active compounds read low 1 | locus YCL011C, strain gbp2, active compounds read low 1.01 | locus YCL016C, strain dcc1, active compounds read low 1 | locus YCL029C, strain bik1, active compounds read low 0.988 | locus YCL069W, strain vba3, active compounds read low 1.02 | locus YCR088W, strain abp1, active compounds read low 1.01 | locus YDL005C, strain med2, active compounds read low 1.01 | locus YDL035C, strain GPR1, active compounds read low 1.01 | locus YDL040C, strain nat1, active compounds read low 1.01 | locus YDL074C, strain BRE1, active compounds read low 0.975 | locus YDL101C, strain DUN1, active compounds read low 0.991 | locus YDL134C, strain PPH21, active compounds read low 1.01 | locus YDL185W, strain tfp1, active compounds read low 1 | locus YDL192W, strain arf1, active compounds read low 1.01 | locus YDR001C, strain nth1, active compounds read low 1.01 | locus YDR069C, strain doa4, active compounds read low 1.03 | locus YDR101C, strain arx1, active compounds read low 0.994 | locus YDR137W, strain rgp1, active compounds read low 0.969 | locus YDR159W, strain sac3, active compounds read low 0.996 | locus YDR162C, strain NBP2, active compounds read low 1.01 | locus YDR195W, strain ref2 0.994 | locus YDR297W, strain sur2, active compounds read low 1.02 | locus YDR318W, strain mcm21, active compounds read low 0.995 | locus YDR334W, strain swr1, active compounds read low 1.01 | locus YDR335W, strain msn5, active compounds read low 1.01 | locus YDR388W, active compounds read low 0.999 | locus YDR392W, strain spt3, active compounds read low 0.949 | locus YDR502C, strain sam2, active compounds read low 1.01 | locus YEL003W, strain gim4, active compounds read low 1.02 | locus YEL037C, strain rad23, active compounds read low 1.02 | locus YEL061C, strain CIN8 (second series), active compounds read low 1 | locus YEL061C, strain CIN8, active compounds read low 1 | locus YER015W, strain faa2, active compounds read low 1.01 | locus YER016W, strain bim1, active compounds read low 0.995 | locus YER110C, active compounds read low 1 | locus YER111C, strain swi4, active compounds read low 1.01 | locus YER155C, strain BEM2 (second series), active compounds read low 0.897 | locus YER155C, strain BEM2, active compounds read low 1 | locus YER167W, strain BCK2, active compounds read low 1 | locus YFR010W, strain ubp6, active compounds read low 1.02 | locus YGL078C, strain dbp3, active compounds read low 1 | locus YGL086W, strain mad1, active compounds read low 1 | locus YGL167C, strain pmr1, active compounds read low 1 | locus YGL173C, strain kem1, active compounds read low 1.02 | locus YGL227W, strain vid30, active compounds read low 1.03 | locus YGL240W, strain doc1, active compounds read low 1.02 | locus YGL248W, strain PDE1, active compounds read low 0.993 | locus YGL253W, strain hxk2, active compounds read low 1.01 | locus YGR135W, strain pre9, active compounds read low 1.04 | locus YGR229C, strain SMI1, active compounds read low 1.01 | locus YHR013C, strain ard1, active compounds read low 0.983 | locus YHR027C, strain rpn1, active compounds read low 0.999 | locus YHR030C, strain SLT2, active compounds read low 1.01 and 0.997 | locus YHR079C, strain IRE1 (second series), active compounds read low 0.98 | locus YHR079C, strain IRE1, active compounds read low 0.985 | locus YHR094C, strain hxt1, active compounds read low 0.987 | locus YHR129C, strain ARP1, active compounds read low 1.01 | locus YHR142W, strain chs7, active compounds read low 1.02 | locus YHR200W, strain rpn10, active compounds read low 1.01 | locus YIL066C, strain RNR3, active compounds read low 0.983 | locus YIL073C, strain SPO22, active compounds read low 1.07 | locus YIL125W, strain kgd1, active compounds read low 1 | locus YIR030C, strain dcg1, active compounds read low 0.997 | locus YJL092W, strain hpr5, active compounds read low 1.01 | locus YJL095W, strain BCK1 (second series), active compounds read low 1.01 | locus YJL095W, strain BCK1, active compounds read low 0.97 and 0.99 | locus YJL115W, strain asf1, active compounds read low 1.04 | locus YJL129C, strain trk1, active compounds read low 1.02 | locus YJL134W, strain LCB3, active compounds read low 1 | locus YJL154C, strain vps35, active compounds read low 1.01 | locus YJL164C, strain tpk1, active compounds read low 1.01 | locus YJL166W, strain qcr8, active compounds read low 1.01 | locus YJL168C, strain set2, active compounds read low 0.992 | locus YJL187C, strain SWE1 (second series), active compounds read low 0.97 | locus YJL187C, strain SWE1, active compounds read low 1.02 | locus YJR043C, strain POL32, active compounds read low 1.01 | locus YJR066W, strain TOR1, active compounds read low 0.977
